Screens deposited in PubChem BioAssay by National Center for Advancing Translational Sciences (NCATS).
Sampled rows, rich in hits. Any-hit rate of the full collection: about 6.6%.
KB-3-1 cytotox: qHTS assay for MDR1-selective chemotherapeutics: Primary screen using the parental adenocarcinoma cell KB-3-1; Potency, µM (top dose mostly 46.1 µM), hits mostly cytotoxic; KB-3-1 viability, CellTiter-Glo ATP luminescence, 72 h; actives 1.4% (n = 400,000); note: nearly all actives have a fitted effect of over 60% in size
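Using CellTiter-Glo luminescence, growth of non-resistant KB-3-1 adenocarcinoma cells is assessed 72 h after pin-tool compound addition at 37 °C. Normalized responses across the concentration series yield fitted curves.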
SW480 rereplic: A quantitative high throughput screen for small molecules that induce DNA re-replication in SW480 colon adenocarcinoma cells; SW480 DNA re-replication, Hoechst DNA content imaging, 48 h; Potency, µM (series often up to 46.1 µM), hits mostly activators; actives 1.8% (n = 340,000); AID 624297, 2012; note: nearly all actives have a fitted effect of over 55% in size
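Quantitative HTS format with DMSO vehicle controls; 48 hr drug incubation at 37 C, then 40 min Hoechst staining and scanning imager measurement at 405 nm excitation.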
KB-V1 cytotox: qHTS assay for MDR1-selective chemotherapeutics: Primary screen using the drug-selected MDR subline cells KB-V1; Potency, µM (doses to about 46.1 µM), most hits filed as cytotoxic; KB-V1 MDR cells viability, CellTiter-Glo, 72 h; actives 3.4% (n = 400,000); note: nearly all actives have a fitted effect of over 60% in size
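Luminescent ATP read-out (CellTiter-Glo, 10 min) measures survival of drug-selected KB-V1 MDR cells after 72 h, 37 degrees C compound exposure. Medium: phenol-red-free DMEM, 10% FBS. Values from fitted concentration-response curves.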
RGS4 inhibitor: Inhibitors of Regulator of G Protein Signaling (RGS) 4: qHTS | Potency, µM (doses to about 114 µM), actives largely listed as inhibitors | Transcreener GDP fluorescence polarization, RGS4-accelerated GTP hydrolysis | actives 0.039% (n = 390,000) | AID 504845, 2011 | Regulator of G-protein signaling 4 (Homo sapiens), P49798; note: nearly all actives have a fitted effect of over 75% in size
Target sequence (P49798 whole entry, looked up): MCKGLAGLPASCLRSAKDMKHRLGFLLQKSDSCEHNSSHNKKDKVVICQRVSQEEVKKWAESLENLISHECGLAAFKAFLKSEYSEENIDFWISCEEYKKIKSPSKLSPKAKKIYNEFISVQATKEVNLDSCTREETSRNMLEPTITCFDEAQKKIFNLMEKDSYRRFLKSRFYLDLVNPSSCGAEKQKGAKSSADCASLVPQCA
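MLSMR compounds (23 nl, pin-transferred) preincubated 10 min at room temperature with a 500nM (2x) first reagent, then RGS4 at 900nM (2x) plus Transcreener GDP mix added; fluorescence polarization (620/688 nm) read before and after 90 min at 30 °C.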
MCF10A rereplic: A quantitative high throughput screen for small molecules that induce DNA re-replication in MCF 10a normal breast cells; MCF 10A DNA re-replication, Hoechst nuclear intensity, 48 h; Potency, µM (doses to about 46.1 µM), hits mostly activators; actives 2.9% (n = 350,000); AID 624296, 2012; note: nearly all actives have a fitted effect of over 50% in size
PTAP TSG101 blk: qHTS Assay for Iinhibitors of HIV-1 Budding by Blocking the Interaction of PTAP/TSG101; Tumor susceptibility gene 101 protein (Homo sapiens), Q99816; Potency, µM (series often up to 115 µM), most hits filed as inhibitors; Fluorescence polarization, FITC-PTAP peptide / Tsg101 binding; AID 493005, 2010; 340,000 tested, under 10 active; active = well fitted inhibition curve with a large enough effect in the main read-out, with a control signal flat, not every such curve was filed as active; inconclusive = small, poorly fitted or top-dose-only effect, or effect the other way, or a change in a side signal; inactive = no such curve, though single readings can be large or run the other way
Target sequence (Q99816 whole entry, looked up): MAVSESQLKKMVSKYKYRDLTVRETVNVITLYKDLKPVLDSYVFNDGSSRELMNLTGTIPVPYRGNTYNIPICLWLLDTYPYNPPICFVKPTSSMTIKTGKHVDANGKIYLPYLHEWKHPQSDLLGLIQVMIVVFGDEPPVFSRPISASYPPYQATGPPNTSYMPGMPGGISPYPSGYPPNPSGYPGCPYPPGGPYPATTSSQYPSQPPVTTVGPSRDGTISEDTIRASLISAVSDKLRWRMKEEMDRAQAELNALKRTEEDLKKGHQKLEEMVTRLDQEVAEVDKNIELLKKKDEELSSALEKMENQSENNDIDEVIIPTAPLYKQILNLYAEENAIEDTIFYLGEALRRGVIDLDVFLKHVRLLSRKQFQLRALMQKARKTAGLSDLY
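Compounds were pin-transferred onto Tsg101 binding domain (10 uM final) in HEPES pH 7.5 buffer, then FITC-PTAP peptide was added at 50 nM final. After 20 min at RT, polarization reported peptide displacement across a qHTS concentration series.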
Numbers stand for hits; n = inactive; u = inconclusive; x = no result shown; ! = not confirmed by another sample; [ ] = remark or other dose. Unless noted, calls come from the whole dose curve; as a rule, active = well fitted curve in the direction sought with a large enough effect; inconclusive = small, poorly fitted or top-dose-only effect, or another doubt; inactive = no such curve, though single readings can be large; an effect the other way counts as inactive or inconclusive.

SMILES	KB-3-1 cytotox	SW480 rereplic	KB-V1 cytotox	RGS4 inhibitor	MCF10A rereplic	PTAP TSG101 blk
Cc1cc(Nc2ccc3c(c2)OCCO3)c2cccc(C)c2n1	u	n	23µM	n	n	n
Cc1ccc(-n2nc3cc(C)c(NC(=S)NC(=O)/C=C/c4ccco4)cc3n2)cc1	n	3.7µM	n	n	n	n
CCOC(=O)c1cnc(Nc2nc3ccccc3o2)nc1CSc1nnc(C)s1	n	0.651µM	u	n	u	n
Cc1ccccc1CNC(=O)c1ccc2[nH]c(C)c(C)c2c1	n	x	n	n	x	x
O=[N+]([O-])c1ccc(C=CC=Cc2ccccc2)cc1	n	x	n	x	x	x
CCOP1(=O)OCC2OC(n3cnc4c(N)ncnc43)C(O)C2O1 (stereo not given)	n	n	n	n	14.6µM	n
CCSc1nnc(-c2ccc(S(=O)(=O)NCc3cccs3)cc2)o1	n	n	20.6µM	n	u	x
O=C(NC(NC(=S)N1CCOCC1)C(Cl)(Cl)Cl)c1cccc2ccccc12 (stereo not given)	n	n	16.4µM	n	n	n
Cc1c(F)c(N2CCNC(C)C2)cc2c1c(=O)c(C(=O)O)cn2C1CC1 (stereo not given)	x	n	x	x	n	x
COc1ccc(NC(=O)c2noc3c2CCCC3)cc1Cl	n	x	n	n	x	x
CCOc1ccc(NC(=O)c2ccc3c(c2)CCN3S(=O)(=O)CC)cc1	n	x	n	n	x	x
COC(=O)C1=C(O)C(C(=O)OC)C(c2ccc(C)cc2)C(C#N)(C#N)C1c1ccc(C)cc1 (stereo not given)	7.31µM	u	u	n	u	n
Cc1cccc(C(=O)NCCc2nc3ccccc3n2CCC(C)C)c1	n	x	n	n	x	x
CCCOC(=O)C[N+](C)(C)CCOC1CC2CCC1(C)C2(C)C (stereo not given)	n	n	n	n	n	n
CC(=O)c1cccc(NC(=O)/C=C/c2ccc([N+](=O)[O-])s2)c1	u	2.9µM	21µM	n	3.7µM	n
COc1cc(OC)c(N(C)C(=O)c2cn(C3CCCC3)c(=O)c3c2c2ccccc2n3C)cc1Cl	n	x	n	n	x	x
CCN(CC)S(=O)(=O)c1cccc(C(=O)OCC(=O)c2ccc3c(c2)OCCO3)c1	n	n	13µM	n	n	n
O=C(Nc1ccc2[nH]c(=O)[nH]c2c1)c1ccc([N+](=O)[O-])o1	u	2.9µM	u	n	5.8µM	n
CC1CCN(C(=O)c2ccc(NC(=O)c3ccccc3)cc2)CC1	n	n	n	n	n	n
COC(=O)C1=C(C)NC(C)=C(C(=O)O[C@@H]2CCCN(Cc3ccccc3)C2)[C@@H]1c1cccc([N+](=O)[O-])c1	n	u	u	n	u	u
Cc1cc(NC(=O)CN2CCOCC2)n(-c2nc3ccccc3s2)n1	n	n	u	n	15µM	n
CC1CCN(c2ccccc2NC(=O)c2ccc(N3CCOCC3)c([N+](=O)[O-])c2)CC1	n	n	n	n	16µM	n
Cc1sc2ncnc(NCC(C)(C)N3CCOCC3)c2c1C	u	n	4.11µM	n	n	n
c1ccc(-n2cnc3cc(NCc4ccco4)ccc32)cc1	23.1µM	u	u	n	u	n
COc1ccc(CC(=O)Nc2sc3c(c2C(N)=O)CCCC3)cc1OC	u	n	13µM	n	n	n
SMILES	KB-3-1 cytotox	SW480 rereplic	KB-V1 cytotox	RGS4 inhibitor	MCF10A rereplic	PTAP TSG101 blk
CCOC(=O)Cc1ccc(NC(=O)N(Cc2ccc(OC)cc2)C2CCN(C(C)=O)CC2)cc1	n	x	n	n	x	x
COc1ccc(CC(=O)N2CCc3cc(OC)c(OC)cc3C2COc2cc(C)cc(C)c2)cc1OC (stereo not given)	u	x	n	n	x	x
O=[N+]([O-])c1cc(C(F)(F)F)ccc1N1CCN(S(=O)(=O)c2ccc3c(c2)CCCC3)CC1	u	n	5.2µM	n	n	n
O=C(OCC(=O)N1CCN(C(=O)c2ccco2)CC1)c1cc(-c2ccc(Cl)c(Cl)c2Cl)nc2ccccc12	u	u	21µM	n[11.4 µM]	u	n
COc1ccc(NCC(=O)Nc2ccc(Cl)cc2C)c(OC)c1	n	16µM	n	n	n	n
COc1ccc(C2CC(=O)c3cc(-c4nc(-c5cccc(Cl)c5)cs4)c(=O)[nH]c3C2)cc1OC (stereo not given)	n	x	n	n	x	x
COCCn1c(SCC(=O)c2c[nH]c3ccccc23)nnc1-c1ccncc1	n	n	n	n	n	n
Cc1ccc(C)c(S(=O)(=O)n2nc(C)c(S(=O)(=O)N3CCCCCC3)c2C)c1	n	x	u	n	x	x
Cc1nc(NCc2cccnc2)c2c3c(sc2n1)CCCC3	u	n	u	n	n	n
Cc1ccc(C(=O)O/N=C\c2ccc(N3CCCCC3)c([N+](=O)[O-])c2)cc1	u	n	7.3µM	n	n	n
CCCCc1c(-c2ccccc2OC)ncn1Cc1cccc(-c2ccccc2)c1	u	x	15µM	x	x	x
O=C(Cc1ccccc1)NCCc1csc2nc(-c3ccc(Cl)cc3)nn12	n	x	n	n	x	x
CCNS(=O)(=O)c1ccc(CCC(=O)Nc2cc(Cl)ccc2Oc2ccccc2)cc1	n	n	16µM	n	n	n
COc1ccc(C2C(C(=O)N3CCCCC3)c3ccccc3C(=O)N2C)cc1 (stereo not given)	n	u	u	n	12µM	n
Cc1ccc(CNC(=O)CN(c2ccc(Cl)cc2Cl)S(=O)(=O)c2ccccc2)cc1	n	x	n	n	x	x
COc1ccc(CNC(=O)CN2C(=O)CSc3ccc(S(=O)(=O)N4CCCC4)cc32)cc1	x	x	x	n	x	x
c1ccc(CNc2nc3ccccc3c3nc(-c4ccccc4)nn23)cc1	n	x	n	n	x	x
CC(C)CN(CC(C)C)C1=N/C(=C\c2ccco2)C(=O)N1c1ccccc1	n	u	n	n	15µM	n
CCOc1cc(C(=O)OCc2cc(=O)n3nc(C4CC4)sc3n2)cc(OCC)c1OCC	n	x	n	n	x	x
COc1ccc(-c2cc(C(=O)Nc3cccc(S(=O)(=O)NCc4ccco4)c3)c3ccccc3n2)cc1OC	n	u	u	n	12µM	n
Cc1cccc(-c2nc(SCC(=O)Nc3cccc(C(F)(F)F)c3)n3[nH]c(=O)cc3n2)c1	n	x	u	n	x	x
N#Cc1cc2cc3c(cc2nc1NCCNC(=S)NCCCN1CCOCC1)OCO3	n	u	n	n	21µM	n
COc1cccc(-c2ccc(NC(=O)C3CCCN(Cc4cnc(C)n4C)C3)cc2)c1 (stereo not given)	x	n	x	n	u	n
Cc1ccc(S(=O)(=O)N(C)C)cc1NC(=S)NC(=O)C12CC3CC(CC(C3)C1)C2	3.3µM	n	u	n	n	n
